Measured values published in the antibiotic and cytotoxicity screens of Wong et al. (2023).
About 500 (1.3%) of roughly 39,000 compounds were called active. The sample holds actives, similar compounds and a random draw of the others, so the mix is not that of the screen.

Each compound was assayed on S. aureus RN4220 (assay: growth inhibition call (relative growth <= 0.2)). Details: 50 µM.

Structure (SMILES) | growth inhibition call
C[C@H]1CN([C@@H](C)CO)C(=O)c2cc(C#CC3(O)CCCC3)cnc2O[C@@H]1CN(C)S(C)(=O)=O | inactive
Cc1noc(C[C@@H]2C[C@@H]3CN(S(C)(=O)=O)C[C@@H]3O2)n1 | inactive
CC(=O)[C@]1(O)Cc2c(O)c3c(c(O)c2[C@@H](O[C@@H]2C[C@@H](N)[C@H](O)[C@@H](C)O2)C1)C(=O)c1c(O)cccc1C3=O | active
C[C@H]1CN([C@@H](C)CO)S(=O)(=O)c2ccc(C#Cc3ccccc3)cc2O[C@H]1CN(C)C(=O)c1ccccn1 | inactive
NCCOB(c1ccccc1)c1ccccc1 | inactive
O=C(Nc1ccc(S(=O)(=O)OCC(F)(F)C(F)(F)C(F)(F)C(F)F)cc1)NC1(C(F)(F)F)Oc2ccccc2O1 | active
C[C@H](CO)N1C[C@H](C)[C@H](CN(C)CC2CC2)OCCCC[C@H](C)Oc2ccc(NC(=O)Cc3ccccc3)cc2C1=O | inactive
CO/N=C(\C(=O)N[C@@H]1C(=O)N2C(C(=O)O[C@@H](C)OC(C)=O)=C(COC(N)=O)CS[C@H]12)c1ccco1 | inactive
CC(C)(c1cc(Br)c(O)c(Br)c1)c1cc(Br)c(O)c(Br)c1 | active
C[C@H]1CN([C@@H](C)CO)S(=O)(=O)c2ccc(C#CCN(C)C)cc2O[C@H]1CN(C)Cc1cccnc1 | inactive
C[C@H](CO)N1C[C@H](C)[C@@H](CN(C)S(=O)(=O)c2cn(C)cn2)OCCCC[C@H](C)Oc2ccc(NC(=O)Nc3ccc(C(F)(F)F)cc3)cc2C1=O | inactive
C[C@H]1CN([C@@H](C)CO)C(=O)c2cccc(NS(=O)(=O)c3cn(C)cn3)c2O[C@H]1CN(C)S(=O)(=O)c1cn(C)cn1 | inactive
C=C[C@H]1CCC=C2C(=O)CCC[C@@H]21 | inactive
COc1ccc(CNC(=O)C[C@@H]2CC[C@@H]3[C@H](COc4ccc(NC(=O)C5CC5)cc4C(=O)N3C)O2)cc1 | inactive
C[C@H](CO)N1C[C@H](C)[C@@H](CN(C)Cc2ccc(Oc3ccccc3)cc2)Oc2ccc(NS(=O)(=O)c3cccs3)cc2C1=O | inactive
C[C@H]1OC(=O)c2c(O)ccc(O)c2[C@H]1O | inactive
O=C(C[C@H]1CC[C@@H]2[C@H](COC[C@H](O)CN2C(=O)Nc2cccc(Cl)c2)O1)NCc1ccccc1F | inactive
Cc1onc(-c2ccccc2)c1CN | inactive
C[C@H]1CN([C@@H](C)CO)C(=O)c2c(c3ccccc3n2C)-c2ccccc2CO[C@H]1CN(C)C(=O)Nc1cccc(F)c1 | inactive
C[C@H](CO)N1C[C@H](C)[C@@H](CN(C)Cc2ccc(F)cc2)Oc2ncc(C#Cc3cccnc3)cc2C1=O | inactive
CC(C)N1C[C@H](C)[C@@H](CN(C)Cc2ccc(Oc3ccccc3)cc2)Oc2c(NC(=O)C3CCNCC3)cccc2C1=O | active
OCC(O)C(O)C(O)C(O)CO (configuration not stated) | inactive
O=C(C[C@@H]1CC[C@@H]2[C@H](COC[C@H](O)CN2C(=O)Nc2ccc(Cl)c(Cl)c2)O1)NCc1ccncc1 | inactive
C[C@@H]1CN([C@H](C)CO)C(=O)c2cccc(NS(C)(=O)=O)c2O[C@H]1CN(C)C(=O)Nc1ccc(C(F)(F)F)cc1 | inactive

Structure (SMILES) | growth inhibition call
COc1ccc(-c2cc3c(c(CCc4ccccc4)n2)[Si](C(C)C)(C(C)C)O[C@H]3c2ccccc2)cn1 | inactive
Cc1ccc(S(=O)(=O)Nc2ccc3c(c2)C(=O)N([C@H](C)CO)C[C@H](C)[C@H](CN(C)S(=O)(=O)c2ccc(F)cc2)OCCCC[C@@H](C)O3)cc1 | inactive
[N-]=[N+]=N[C@]1(CO)O[C@@H](n2ccc(N)nc2=O)[C@@H](O)[C@@H]1O | inactive
CC(C)NC(=O)N(C)C[C@H]1Oc2c(NS(=O)(=O)c3cn(C)cn3)cccc2C(=O)N([C@H](C)CO)C[C@@H]1C | inactive
C[C@@H]1CN([C@H](C)CO)C(=O)Cc2cc(NC(=O)Cn3cnnn3)ccc2O[C@@H]1CN(C)S(=O)(=O)c1ccccc1 | inactive
C[C@@H]1CN([C@@H](C)CO)S(=O)(=O)c2ccc(C#Cc3ccccc3)cc2O[C@H]1CN(C)C(=O)CN(C)C | inactive
COc1cccc(S(=O)(=O)N2C[C@@H](O)COC[C@@H]3O[C@@H](CC(=O)N4CCN(c5ccccc5)CC4)CC[C@H]32)c1 | inactive
O=C(NCC(=O)N1CC[C@H](N[C@H]2CC[C@@](O)(c3ccc(-c4ncccn4)cn3)CC2)C1)c1cccc(C(F)(F)F)c1 | inactive
CN1CCN(c2cc3c(cc2F)c(=O)c(C(=O)O)cn3-c2ccc(F)cc2)CC1.Cl | active
COc1ccccc1NC(=O)N(C)C[C@H]1Oc2ncc(C#CCN(C)C)cc2C(=O)N([C@@H](C)CO)C[C@@H]1C | inactive
O=C(C[C@@H]1CC[C@H]2[C@@H](COC[C@H](O)CN2S(=O)(=O)c2ccccc2)O1)N1CCOCC1 | inactive
C[C@H](CO)N1C[C@H](C)[C@H](CN(C)C(=O)Nc2ccc(F)cc2)Oc2c(NC(=O)Nc3ccc(C(F)(F)F)cc3)cccc2C1=O | active
O=c1cc(-c2ccccc2O)oc2cc(O)ccc12 | inactive
C[C@@H]1CN([C@H](C)CO)C(=O)c2cc(C#CCN(C)C)cnc2O[C@@H]1CN(C)S(=O)(=O)c1cn(C)cn1 | inactive
CC(C)NC(=O)Nc1cccc2c1O[C@@H](CN(C)S(=O)(=O)c1ccc(F)cc1)[C@H](C)CN([C@@H](C)CO)C2=O | inactive
COc1ccccc1CNC(=O)C[C@@H]1CC[C@H]2[C@@H](COC[C@H](O)CN2C(=O)Nc2ccc(Cl)cc2)O1 | inactive
Cc1ccc(S(=O)(=O)N(C)C[C@@H]2OCCCC[C@@H](C)Oc3ccc(NC(=O)Nc4cccc5ccccc45)cc3C(=O)N([C@@H](C)CO)C[C@@H]2C)cc1 | inactive
O=C(C[C@@H]1CC[C@H](NC(=O)Cc2ccccn2)[C@H](CO)O1)NCCCN1CCOCC1 | inactive
CCOc1nc2cccc(C(=O)OC(C)OC(=O)OC3CCCCC3)c2n1Cc1ccc(-c2ccccc2-c2nnn[nH]2)cc1 (configuration not stated) | inactive
Cc1cc(=O)[n+]2cccc(O)c2[nH]1 | active
Cc1nccn1-c1ccc(CN)cc1 | inactive
Cc1cc(C)cc(C(=O)N(C)[C@H](Cc2ccc(-c3ccccc3)cc2)C(=O)N[C@@H](Cc2c[nH]c3ccccc23)C(=O)O)c1 | active
CCC1OC(=O)C(C)C(=O)C(C)C(OC2OC(C)CC(N(C)C)C2O)C(C)(OC)CC(C)C(=O)C(C)C2N(CCCCn3cnc(-c4cccnc4)c3)C(=O)OC12C (configuration not stated) | active
C[C@H]1CN([C@@H](C)CO)C(=O)c2cccc(NS(=O)(=O)c3ccc(F)cc3)c2O[C@H]1CN(C)Cc1ccc(Cl)c(Cl)c1 | inactive

Structure (SMILES) | growth inhibition call
CCCNC(=O)N1C[C@]2(CCN(CC2)S(=O)(=O)c2ccccc2)c2c(n(c3cc(ccc23)OC)C)[C@@H]1CO | inactive
O=C1NCCN1c1cccnc1 | inactive
Cn1nnnc1SCC1=C(C(=O)[O-])N2C(=O)C(NC(=O)C(O)c3ccccc3)C2SC1.[Na+] (configuration not stated) | active
CN(CC(=O)Nc1ccc(F)cc1F)S(=O)(=O)c1ccc2c(c1)c(=O)n(C)c(=O)n2C | inactive
CCCCc1oc2ccccc2c1C(=O)c1cc(I)c(OCCN(CC)CC)c(I)c1.Cl | inactive
C[C@@H]1CN([C@H](C)CO)C(=O)Cc2cc(NC(=O)CCN3CCOCC3)ccc2O[C@@H]1CN(C)S(=O)(=O)c1ccc(F)cc1 | inactive
Cc1noc(C)c1NC(=O)Nc1ccc2c(c1)C(=O)N([C@H](C)CO)C[C@H](C)[C@@H](CN(C)C(=O)NC1CCCCC1)OCCCC[C@@H](C)O2 | inactive
CC(=O)Oc1cc2c(c(C)c1OC(C)=O)CC=C1[C@@]2(C)CC[C@@]2(C)[C@H]3C[C@](C)(C(=O)O)CC[C@]3(C)CC[C@]12C | active
O=S(=O)(Cc1ccccc1)Nn1cnnc1 | inactive
COCC#Cc1cnc2c(c1)C(=O)N([C@H](C)CO)C[C@H](C)[C@@H](CN(C)C(=O)c1ccc3c(c1)OCO3)O2 | inactive
COc1ccc(C2=C(N)C(=O)NC2=O)cc1OC | inactive
C[C@H](O)C#Cc1cnc2c(c1)C(=O)N([C@H](C)CO)C[C@@H](C)[C@@H](CN(C)Cc1cncnc1)O2 | inactive
CC[C@H](C)[C@H]1O[C@]2(C=C[C@@H]1C)C[C@@H]1C[C@@H](C/C=C(\C)[C@@H](O[C@H]3C[C@H](OC)[C@@H](O[C@H]4C[C@H](OC)[C@@H](NC(C)=O)[C@H](C)O4)[C@H](C)O3)[C@@H](C)/C=C/C=C3\CO[C@@H]4[C@H](O)C(C)=C[C@@H](C(=O)O1)[C@]34O)O2 | inactive
C[C@@H]1CN([C@@H](C)CO)C(=O)c2cccc(NC(=O)CCCCCC(=O)Nc3ccccc3N)c2O[C@@H]1CN(C)C(=O)Nc1ccc(F)cc1 | inactive
C=CC[C@@H](CC(=O)NCCO)C(=O)NC[C@@H](OC(=O)[C@@H](CC=C)CC(=O)OC(C)(C)C)c1ccccc1 | inactive
COc1cc(CN2CCC(C(=O)N[C@@H](c3ccc(F)cc3)c3ccc4ccccc4n3)CC2)cc(OC)c1 | inactive
CCc1ccc(OC[C@@H](O)CN)cc1 | inactive
CC(C)(O/N=C(\C(=O)N[C@@H]1C(=O)N2C(C(=O)O)=C(C[N+]3(CCNC(=O)c4ccc(O)c(O)c4Cl)CCCC3)CS[C@H]12)c1csc(N)n1)C(=O)O | inactive
O=C(O)c1c(Br)c(Br)c(Br)c(Br)c1-c1c2ccc(=O)cc-2oc2cc(O)ccc12 | active
C[C@@H]1CN([C@H](C)CO)C(=O)Cc2cc(NS(=O)(=O)c3cn(C)cn3)ccc2O[C@H]1CN(C)S(C)(=O)=O | inactive
C[C@H](CO)N1C[C@H](C)[C@H](CN(C)Cc2ccc(C(=O)O)cc2)OCc2ccccc2-c2c(n(C)c3ccccc23)C1=O | active
CC(C)(C)C(=O)C[n+]1ccc(C(N)=O)cc1 | inactive
COc1cc(NC(=O)CCN2CCC(OC(=O)Nc3ccccc3-c3ccccc3)CC2)c(Cl)cc1CNC[C@H](O)c1ccc(O)c2nc(O)ccc12 | inactive
Nc1ccc(/C=C/C(=O)NCc2cc3cc(-c4ccc(C(=O)N5CCC(F)(F)CC5)cc4)cc(-c4ccc(F)cc4)c3o2)cn1 | inactive
